Source: PubChem (National Center for Advancing Translational Sciences (NCATS))
Hits are enriched below; roughly 18% of the tested compounds scored in any of these assays.
RORg inh: blocks mouse ROR gamma transcriptional activity; Drosophila S2 Gal4-RORgamma UAS-luciferase reporter, 20 h; Potency, µM (titrated, usually from 53.6 µM), without a hit: top-dose activity change, negative = inhibition, usual class: inhibitors; AID 2551; P51450; hit rate 5.4% among 310,000; further: potency means the concentration at half of the fitted maximal effect; nearly all actives have a fitted effect of over 60% in size
Target sequence (P51450 whole entry, looked up, the tested form may be a part): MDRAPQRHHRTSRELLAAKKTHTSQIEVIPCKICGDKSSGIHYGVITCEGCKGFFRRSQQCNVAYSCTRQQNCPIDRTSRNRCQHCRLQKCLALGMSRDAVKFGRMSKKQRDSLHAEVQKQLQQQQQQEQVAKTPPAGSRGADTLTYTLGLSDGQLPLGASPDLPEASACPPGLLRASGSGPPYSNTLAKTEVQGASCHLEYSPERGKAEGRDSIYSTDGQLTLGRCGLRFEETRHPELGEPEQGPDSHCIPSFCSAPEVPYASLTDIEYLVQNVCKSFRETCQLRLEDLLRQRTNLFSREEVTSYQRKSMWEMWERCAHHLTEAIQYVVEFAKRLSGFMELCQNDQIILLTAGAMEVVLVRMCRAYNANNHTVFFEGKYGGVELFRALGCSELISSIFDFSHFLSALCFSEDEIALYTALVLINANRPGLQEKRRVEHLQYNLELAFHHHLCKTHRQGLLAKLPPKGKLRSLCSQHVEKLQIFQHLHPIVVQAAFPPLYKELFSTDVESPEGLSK
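Luciferase reporter read in Schneider cells carrying Gal4-RORγ (mouse) and UAS-Photinus luciferase; cells given compound 1 h before 700 uM copper sulfate induction, then incubated 20 h at ambient temperature.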
LDHA block: blocks human lactate dehydrogenase A | P00338 | activity change, % (values are at about 110 or 230 µM) | purified LDHA, NADH/diaphorase-resazurin fluorescence; active compounds read low | hit rate 0.15% among 480,000; in the data active means activity change below about -30%; inconclusive means mostly about -25% to -30%;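 further: plate controls were DMSO wells for no effect and wells without enzyme for full effect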
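Enzyme activity of human lactate dehydrogenase 5 (2 nM; 0.06 mM NADH, 0.2 mM pyruvate, 5 min, RT) is measured via a resazurin/diaphorase fluorescence readout of residual NADH.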
IL-1B inflam inh: inhibitors of inflammasome signaling (IL-1 beta secretion) | THP-1 LPS/ATP IL-1B secretion, AlphaLISA, 16 h; active compounds read low | activity change, % at 57.5 µM | hit rate 4.7% among 360,000; in the data active means activity change below about -50%; inconclusive means mostly about -30% to -49%
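THP-1 cells pretreated 1 hr with compounds (up to 57.5 uM final), then stimulated with LPS (250 ng/mL final) plus ATP (1.25 mM final); secreted IL-1B measured by AlphaLISA after 16 hr, decreased signal indicating inhibition.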
DT40 TDP1 CPT: growth inhibition of DT40 Tdp1-/-;hTDP1 cells with camptothecin (screen for TDP1 inhibitors). hit rate 12% among 420,000. AID 686979. chicken DT40 Tdp1-/-;hTDP1 cells + 20 nM CPT, ATP luminescence, 48 h. Potency, µM (titrated, usually from 46.2 µM), inactives show at the highest dose activity change, negative = growth inhibition, usual class: inhibitors; further: potency means the concentration at half of the fitted maximal effect; nearly all actives have a fitted effect of over 55% in size
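Chicken DT40 Tdp1-/- cells stably complemented with human TDP1 were seeded at 400 cells/well in medium containing 20 nM camptothecin, exposed to pin-transferred compounds, and grown at 37 °C for at least 48 hr. Viability was read as ATP luminescence.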
DT40 TDP1 no CPT: qHTS for Inhibitors of human tyrosyl-DNA phosphodiesterase 1 (TDP1): qHTS in cells in absence of CPT; DT40 Tdp1-/- hTDP1 cells, no CPT, ATP luminescence, 48 h; Potency, µM (doses to about 46.2 µM), for the others: at the top dose activity change, negative = growth inhibition, actives largely listed as inhibitors; hit rate 15% among 420,000; AID 686978, 2013; further: potency means the concentration at half of the fitted maximal effect; nearly all actives have a fitted effect of over 55% in size
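Chicken DT40 Tdp1-/- cells stably complemented with human TDP1 were seeded at 400 cells/well with DMSO in place of 20 nM camptothecin. After compound pinning, cells grew at least 48 hr at 37 °C; viability read by CellTiter-Glo luminescence.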
VP16 counter: counter-screen for ROR gamma inhibitors: Gal4-VP16 reporter | Drosophila S2 Gal4-VP16 UAS-luciferase, luminescence, 20 h | hit rate 3.5% among 310,000 | Potency, µM (titrated, usually from 53.6 µM), for inactives: at the highest dose activity, negative = inhibition, most hits filed as inhibitors;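 further: Gal4-VP16 expression switched on by copper sulfate through the metallothionein promoter; potency means the concentration at half of the fitted maximal effect; nearly all actives have a fitted effect of over 50% in size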
An asterisk follows results filed as active; ? = inconclusive; / = no result given; [ ] = dose if it differs, or a comment. Unless noted, the call rests on the fitted dose curve; in most records, active means well fitted curve in the direction sought with a large enough effect; inconclusive means small, poorly fitted or top-dose-only effect, or another doubt; inactive means no such curve, though single readings can be large; an effect the other way counts as inactive or inconclusive. Unless noted, on the % scale 0 is the no-effect control and ±100 the full control effect.

SMILES	RORg inh	LDHA block	IL-1B inflam inh	DT40 TDP1 CPT	DT40 TDP1 no CPT	VP16 counter
CC(C)Cn1c(N2CCN(Cc3c(Cl)cccc3Cl)CC2)nc2c1c(=O)[nH]c(=O)n2C	/	4.1	/	/	/	/
CCCCOCCCNC(=O)C[C@@H]1C[C@@]2(C(=O)OCC)CCCC=C2N(Cc2ccc(Cl)cc2Cl)C1=O	/	1.2	-78.7*	?	18.4µM*	/
Cc1cc(C)n(-c2nc(C)nc(NCc3ccccc3)n2)n1	1.58µM*	-1.8	15.1	25.9µM*	18.4µM*	5.62µM*
CN(C)CCN(C(=O)c1ccc(Br)s1)c1nc2cc3c(cc2s1)OCCO3	10.8%	-6.4	8.5	7.1%	-16.7%	-8.5%
CC12CCC(=O)N1C(C(=O)Nc1nc3ccc(S(C)(=O)=O)cc3s1)CS2 (configuration not stated)	9.4%	-1.2	-1.2	-0.6%	21.2%	-7.6%
Clc1cccc(C2Nc3cccc4cccc(c34)N2)c1	-30.5%	2.3	-23.3	5.17µM*	10.3µM*	-10.6%
Cc1cc(C)cc(NC(=O)CSc2nnc(-c3cccs3)n2-n2cccc2)c1	/	-2.4	/	/	/	/
Cc1cc(C)cc(NC(=O)c2cnn(-c3ccc(C)c(C)c3)c2C2CCNCC2)c1	/	-4.5	/	?	?	/
Clc1nc(CN2CCOCC2)nc2sc3c(c12)CCC3	?	-13.1	-29.7	9.6%	1.3%	22.7%
COc1ccc([C@H]2CC(=O)C=C(c3ccc(NC(C)=O)cc3)C2)cc1OC	/	0.1	?	?	?	/
COc1cc(OC)c(C2Nc3cccc4cccc(c34)N2)c(OC)c1	-18.5%	6.5	-15.6	20.6µM*	14.6µM*	-5.1%
COC(=O)C1=CN(c2ccc(F)cc2)C=C(C(=O)OC)C1c1cccc([N+](=O)[O-])c1	26.9%	-2.8	-0.7	-24.7%	25.9µM*	6.1%
CCCC(=O)c1ccc(N2CCN(S(=O)(=O)c3ccccc3)CC2)c(F)c1	?	-5.9	16.1	?	?	?
Cc1cccc(N/N=C/c2ccc(C)s2)c1	-2.7%	-0.5	5.7	29.1µM*	?	1.6%
O=C(COC(=O)c1cc(S(=O)(=O)N2CCOCC2)ccc1N1CCCCC1)NC1CC1	/	-0.4	/	/	/	/
Cc1cccc(C(C)C)c1NC(=O)/C=C/c1ccc(F)cc1	/	-0.7	/	/	/	/
O=S(=O)(NCCc1ccc(-n2cccn2)cc1)c1ccccc1	/	5.1	/	/	/	/
CN(CCc1ccccc1)c1cc2c(c3c1ccn3C)C1CCC2C1 (configuration not stated)	/	8.8	5.3	16.4µM*	?	/
O=C(NCc1ccco1)c1cnn2c(C(F)(F)F)cc(-c3ccccc3)nc12	15.8µM*	4.2	?	?	?	11.2µM*
O=C(CSc1cn(CCNC(=O)c2ccccc2F)c2ccccc12)Nc1ccccc1F	/	-11.7	/	?	?	/
Cc1ccc(S(=O)(=O)/N=C2/NC(=O)/C(=C/c3cccnc3)S2)cc1	-16.2%	-9.2	-3.4	?	29.1µM*	-3.3%
Clc1nc(Cl)c2ncn(-c3ccccc3)c2n1	/	-6.2	-102.8*	8.2µM*	13µM*	/
O=C(c1ccc([N+](=O)[O-])o1)N1CCOCC1	15.8µM*	0.4	0.0	-6.1%	?	-3.8%
CCC(=O)NC(=S)Nc1ccc(NC(=O)c2ccc([N+](=O)[O-])cc2Cl)cc1	-28.9%	1.6	0.0	-9.8%	-8.8%	-13.6%
Cc1cc(=O)c(C(=O)N2CCN(S(=O)(=O)c3ccc4c(c3)CCC4)CC2)nn1-c1ccccc1F	/	7.5	/	/	/	/
